In the supplement of paper PMC11732987, “Enantioselective OTUD7B fragment discovery through chemoproteomics screening and high-throughput optimisation” (Communications Chemistry, 2025):

What was measured:
Test in all cases: log2 ratio of Biotin-Ahx-Ub-VS probe labelling (fragment/DMSO); higher = less target engagement (more negative = stronger competition), active = hit call of the paper (q ≤ 0.05, log2 ratio ≤ -1)
Details in all cases: compound concentration: 200 uM; treatment time: 3 h
USP19 = target: T1, USP19 (UniProt O94966)
T1 sequence (whole entry): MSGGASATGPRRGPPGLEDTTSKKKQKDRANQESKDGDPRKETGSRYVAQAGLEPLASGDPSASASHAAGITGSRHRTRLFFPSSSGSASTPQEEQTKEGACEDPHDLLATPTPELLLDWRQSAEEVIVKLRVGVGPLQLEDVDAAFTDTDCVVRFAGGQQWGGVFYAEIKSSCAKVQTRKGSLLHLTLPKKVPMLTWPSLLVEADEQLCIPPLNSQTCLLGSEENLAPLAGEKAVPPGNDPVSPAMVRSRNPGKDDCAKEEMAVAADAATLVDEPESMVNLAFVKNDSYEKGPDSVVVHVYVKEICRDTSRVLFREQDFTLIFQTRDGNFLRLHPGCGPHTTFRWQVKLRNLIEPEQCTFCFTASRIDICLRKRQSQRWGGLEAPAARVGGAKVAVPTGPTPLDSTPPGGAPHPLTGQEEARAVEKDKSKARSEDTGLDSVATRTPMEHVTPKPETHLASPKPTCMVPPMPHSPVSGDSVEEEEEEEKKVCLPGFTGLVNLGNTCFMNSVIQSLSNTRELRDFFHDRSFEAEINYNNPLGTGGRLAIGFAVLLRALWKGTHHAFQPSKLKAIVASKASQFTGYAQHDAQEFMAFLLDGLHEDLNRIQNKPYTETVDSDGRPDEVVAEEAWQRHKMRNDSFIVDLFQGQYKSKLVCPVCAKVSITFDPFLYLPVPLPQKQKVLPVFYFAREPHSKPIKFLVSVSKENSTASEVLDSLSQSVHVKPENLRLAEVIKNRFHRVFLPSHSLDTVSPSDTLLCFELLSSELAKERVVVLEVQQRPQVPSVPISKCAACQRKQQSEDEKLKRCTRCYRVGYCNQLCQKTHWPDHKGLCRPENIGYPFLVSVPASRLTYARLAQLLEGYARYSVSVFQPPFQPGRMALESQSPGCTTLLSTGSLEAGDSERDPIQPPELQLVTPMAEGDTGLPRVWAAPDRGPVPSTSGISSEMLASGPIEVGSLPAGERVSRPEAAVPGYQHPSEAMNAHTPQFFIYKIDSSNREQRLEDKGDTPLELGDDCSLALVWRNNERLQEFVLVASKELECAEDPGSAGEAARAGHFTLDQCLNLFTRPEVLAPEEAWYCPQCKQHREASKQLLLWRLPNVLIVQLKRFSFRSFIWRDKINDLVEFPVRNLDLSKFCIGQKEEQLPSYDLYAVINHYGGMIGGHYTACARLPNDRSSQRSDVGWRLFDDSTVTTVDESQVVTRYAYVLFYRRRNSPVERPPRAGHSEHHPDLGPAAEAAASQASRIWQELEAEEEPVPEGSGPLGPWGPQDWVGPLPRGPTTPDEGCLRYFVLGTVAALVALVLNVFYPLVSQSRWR
Summary of the method: (§1)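 Triplicate samples of HEK293T lysate, 495 µg each, received fragment at 200 µM or vehicle for 3 h, followed by Biotin-Ahx-Ub-VS (0.5 µM final) for 1 h. After NeutrAvidin enrichment of labelled DUBs and LysC/trypsin digestion, peptides were run by diaPASEF LC-MS/MS. The values are average log2 fragment/vehicle ratios from global-median-normalised Spectronaut label-free quantities, tested by unpaired t-test on proteins having ≥2 unique peptides.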

USP24 = USP24 (UniProt Q9UPU5)
USP24, sequence (Q9UPU5 whole entry): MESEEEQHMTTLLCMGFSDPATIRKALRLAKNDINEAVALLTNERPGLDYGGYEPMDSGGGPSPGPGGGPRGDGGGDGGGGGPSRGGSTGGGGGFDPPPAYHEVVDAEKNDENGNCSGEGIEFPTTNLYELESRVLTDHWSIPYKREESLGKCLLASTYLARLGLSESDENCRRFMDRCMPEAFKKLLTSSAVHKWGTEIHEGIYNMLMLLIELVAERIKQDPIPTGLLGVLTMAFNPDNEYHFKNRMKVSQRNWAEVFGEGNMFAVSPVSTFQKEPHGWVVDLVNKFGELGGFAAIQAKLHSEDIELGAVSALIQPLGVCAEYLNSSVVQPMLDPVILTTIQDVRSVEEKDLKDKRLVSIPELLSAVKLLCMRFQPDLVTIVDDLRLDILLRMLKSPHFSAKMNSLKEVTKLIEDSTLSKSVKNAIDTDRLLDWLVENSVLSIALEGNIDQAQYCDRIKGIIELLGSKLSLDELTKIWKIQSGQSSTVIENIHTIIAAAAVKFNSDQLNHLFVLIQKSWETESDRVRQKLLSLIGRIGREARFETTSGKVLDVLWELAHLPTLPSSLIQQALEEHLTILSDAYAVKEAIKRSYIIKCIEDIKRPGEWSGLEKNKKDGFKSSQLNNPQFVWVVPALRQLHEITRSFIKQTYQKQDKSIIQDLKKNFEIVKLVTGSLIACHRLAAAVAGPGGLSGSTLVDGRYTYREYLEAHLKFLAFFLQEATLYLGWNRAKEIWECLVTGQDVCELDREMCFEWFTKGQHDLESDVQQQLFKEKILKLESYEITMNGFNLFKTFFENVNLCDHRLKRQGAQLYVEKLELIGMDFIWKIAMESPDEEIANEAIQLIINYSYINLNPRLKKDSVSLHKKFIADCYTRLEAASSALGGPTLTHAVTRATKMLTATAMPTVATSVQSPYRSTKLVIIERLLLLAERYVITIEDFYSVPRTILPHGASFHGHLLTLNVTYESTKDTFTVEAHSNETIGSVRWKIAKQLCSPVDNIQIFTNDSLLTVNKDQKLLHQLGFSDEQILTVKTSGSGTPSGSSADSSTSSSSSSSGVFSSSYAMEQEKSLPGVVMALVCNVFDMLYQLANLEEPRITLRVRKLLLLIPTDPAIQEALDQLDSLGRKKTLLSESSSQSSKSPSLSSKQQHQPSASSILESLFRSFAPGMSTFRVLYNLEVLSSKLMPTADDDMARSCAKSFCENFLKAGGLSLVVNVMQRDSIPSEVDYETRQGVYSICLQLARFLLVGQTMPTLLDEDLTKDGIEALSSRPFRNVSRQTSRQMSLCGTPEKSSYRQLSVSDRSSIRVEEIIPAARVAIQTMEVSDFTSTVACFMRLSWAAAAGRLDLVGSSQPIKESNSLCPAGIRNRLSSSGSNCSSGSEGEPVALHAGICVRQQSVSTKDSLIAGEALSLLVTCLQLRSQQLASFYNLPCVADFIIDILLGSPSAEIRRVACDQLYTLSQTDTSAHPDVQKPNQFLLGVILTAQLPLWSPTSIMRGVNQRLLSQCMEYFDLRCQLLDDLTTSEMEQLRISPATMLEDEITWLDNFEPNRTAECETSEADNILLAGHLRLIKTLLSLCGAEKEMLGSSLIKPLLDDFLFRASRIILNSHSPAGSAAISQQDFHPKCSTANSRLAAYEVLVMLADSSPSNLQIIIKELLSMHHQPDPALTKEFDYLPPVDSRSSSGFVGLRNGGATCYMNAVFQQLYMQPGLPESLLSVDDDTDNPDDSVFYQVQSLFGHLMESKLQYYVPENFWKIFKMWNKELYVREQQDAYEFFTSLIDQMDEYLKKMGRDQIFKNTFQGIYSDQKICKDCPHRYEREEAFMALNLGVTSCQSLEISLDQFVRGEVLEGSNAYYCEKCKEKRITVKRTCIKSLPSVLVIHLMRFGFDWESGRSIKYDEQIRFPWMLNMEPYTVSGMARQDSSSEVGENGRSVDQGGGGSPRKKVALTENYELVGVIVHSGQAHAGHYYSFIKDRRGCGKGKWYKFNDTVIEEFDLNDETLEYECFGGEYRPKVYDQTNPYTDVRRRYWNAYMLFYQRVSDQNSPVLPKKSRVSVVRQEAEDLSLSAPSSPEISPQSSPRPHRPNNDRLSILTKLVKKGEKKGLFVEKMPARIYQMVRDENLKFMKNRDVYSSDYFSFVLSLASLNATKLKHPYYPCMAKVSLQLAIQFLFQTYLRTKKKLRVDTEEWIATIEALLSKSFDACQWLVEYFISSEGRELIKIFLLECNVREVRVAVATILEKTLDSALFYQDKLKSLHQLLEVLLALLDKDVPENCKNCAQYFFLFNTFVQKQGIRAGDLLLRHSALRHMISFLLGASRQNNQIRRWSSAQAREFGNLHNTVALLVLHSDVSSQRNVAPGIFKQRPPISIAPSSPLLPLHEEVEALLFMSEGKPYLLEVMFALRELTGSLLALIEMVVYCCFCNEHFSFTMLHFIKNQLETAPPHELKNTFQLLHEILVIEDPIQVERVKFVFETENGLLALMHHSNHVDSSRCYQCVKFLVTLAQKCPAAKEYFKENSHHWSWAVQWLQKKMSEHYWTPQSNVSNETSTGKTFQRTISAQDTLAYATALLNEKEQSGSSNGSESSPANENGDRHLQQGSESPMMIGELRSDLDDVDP
Summary of the method: as §1

USP25 = target: T2, USP25 (UniProt Q9UHP3)
T2 sequence (whole entry): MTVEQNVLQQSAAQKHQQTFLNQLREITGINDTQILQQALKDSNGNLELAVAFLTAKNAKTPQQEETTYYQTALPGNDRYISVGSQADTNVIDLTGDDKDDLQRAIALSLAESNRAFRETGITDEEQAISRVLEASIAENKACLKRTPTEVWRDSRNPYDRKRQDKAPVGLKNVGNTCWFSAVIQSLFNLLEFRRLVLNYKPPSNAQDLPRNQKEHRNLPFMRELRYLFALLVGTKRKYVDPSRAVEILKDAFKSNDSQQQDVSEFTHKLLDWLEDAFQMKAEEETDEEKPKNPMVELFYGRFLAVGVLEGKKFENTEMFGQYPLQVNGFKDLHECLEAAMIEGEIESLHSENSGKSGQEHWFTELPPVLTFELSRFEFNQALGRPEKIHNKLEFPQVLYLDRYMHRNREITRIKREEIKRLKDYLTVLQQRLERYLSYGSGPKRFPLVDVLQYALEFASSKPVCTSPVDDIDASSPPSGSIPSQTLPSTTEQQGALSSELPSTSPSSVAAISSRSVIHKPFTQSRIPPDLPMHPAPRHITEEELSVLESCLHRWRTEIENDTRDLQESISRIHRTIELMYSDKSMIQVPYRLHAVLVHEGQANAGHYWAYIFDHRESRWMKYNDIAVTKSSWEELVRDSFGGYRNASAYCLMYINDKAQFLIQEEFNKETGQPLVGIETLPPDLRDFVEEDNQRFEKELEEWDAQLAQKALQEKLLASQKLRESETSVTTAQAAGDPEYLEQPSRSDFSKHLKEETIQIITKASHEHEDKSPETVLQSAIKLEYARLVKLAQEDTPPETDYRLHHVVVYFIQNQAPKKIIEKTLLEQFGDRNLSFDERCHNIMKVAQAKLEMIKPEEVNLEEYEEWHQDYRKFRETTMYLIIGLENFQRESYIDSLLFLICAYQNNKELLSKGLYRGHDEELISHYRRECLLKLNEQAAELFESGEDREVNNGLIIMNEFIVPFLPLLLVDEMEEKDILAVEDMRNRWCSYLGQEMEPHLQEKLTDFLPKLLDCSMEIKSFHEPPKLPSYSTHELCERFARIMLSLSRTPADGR
Summary of the method: as §1

USP28 = target: T3, USP28 (UniProt Q96RU2)
T3 sequence (whole entry): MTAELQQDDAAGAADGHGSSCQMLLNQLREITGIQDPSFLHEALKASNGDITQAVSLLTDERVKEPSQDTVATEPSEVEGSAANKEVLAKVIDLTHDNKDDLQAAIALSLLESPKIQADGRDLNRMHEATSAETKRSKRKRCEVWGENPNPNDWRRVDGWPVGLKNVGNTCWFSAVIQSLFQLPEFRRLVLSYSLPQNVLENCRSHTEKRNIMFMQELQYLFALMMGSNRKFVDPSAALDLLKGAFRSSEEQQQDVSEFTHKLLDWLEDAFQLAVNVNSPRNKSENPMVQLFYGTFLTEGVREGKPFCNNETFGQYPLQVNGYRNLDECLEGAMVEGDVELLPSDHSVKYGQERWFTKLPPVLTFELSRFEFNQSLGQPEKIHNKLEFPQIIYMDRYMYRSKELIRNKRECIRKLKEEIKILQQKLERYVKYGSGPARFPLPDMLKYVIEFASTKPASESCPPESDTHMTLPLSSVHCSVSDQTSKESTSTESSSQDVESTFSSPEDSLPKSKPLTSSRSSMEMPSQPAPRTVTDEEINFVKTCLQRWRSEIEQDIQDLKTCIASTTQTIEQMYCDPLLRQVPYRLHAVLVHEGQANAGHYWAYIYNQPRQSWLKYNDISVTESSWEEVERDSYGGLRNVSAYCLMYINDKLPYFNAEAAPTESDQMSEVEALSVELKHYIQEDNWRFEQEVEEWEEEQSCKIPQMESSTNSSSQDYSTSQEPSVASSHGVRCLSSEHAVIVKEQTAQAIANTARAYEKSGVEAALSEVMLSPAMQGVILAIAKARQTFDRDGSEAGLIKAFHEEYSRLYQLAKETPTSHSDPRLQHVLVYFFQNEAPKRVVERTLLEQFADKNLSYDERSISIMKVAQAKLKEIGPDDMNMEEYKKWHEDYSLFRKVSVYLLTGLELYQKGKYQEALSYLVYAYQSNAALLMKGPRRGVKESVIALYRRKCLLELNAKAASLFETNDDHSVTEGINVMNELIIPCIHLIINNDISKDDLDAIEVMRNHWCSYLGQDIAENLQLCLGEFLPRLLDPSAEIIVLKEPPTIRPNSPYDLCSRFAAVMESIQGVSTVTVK
Summary of the method: as §1

Measured: log2 ratio of Biotin-Ahx-Ub-VS probe labelling

CC(NC(=O)CCl)c1cccc(Cl)c1 (centres undefined)
inactive: USP19 -0.35 | USP24 -0.342 | USP25 -0.639 | USP28 -0.845
